The source of these data is PubChem BioAssay (NCI).

About 79,000 compounds went through this panel and 15% of them were active in at least one assay; those are over-represented in the sample as a whole. Unmarked numbers belong to inactive results. Calls of active or inactive are those of the source. No stated cut-off is given here; in the data, active means growth inhibition above about 70%; inactive means the rest.

Assay [1] in a line: NCI Yeast Anticancer Drug Screen. Data for the rad50 strain (AID 155).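 Further: 0% = growth of vehicle-only cultures of the same strain.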 The note with it: S. cerevisiae rad50 strain growth inhibition, stronger effect = higher value. The gist of the method:
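Vehicle-treated cultures provide the reference for the growth inhibition reported for compound-exposed, repair-deficient yeast.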

The nature of assay [2]: NCI Yeast Anticancer Drug Screen. Data for the mec2-1 strain (AID 157). The note with it: S. cerevisiae mec2-1 strain, stronger effect = higher value. The gist of the method:
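Vehicle-treated cultures served as reference for growth inhibition of compound-exposed mec2-1 yeast.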

A short description of assay [3]: NCI Yeast Anticancer Drug Screen. Data for the sgs1 mgt1 strain (AID 161).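 Further: 0% = growth of cultures given vehicle only.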 The note with it: S. cerevisiae sgs1 mgt1 strain, stronger effect = higher value. The gist of the method:
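Genetically altered yeast, compound exposure, growth inhibition relative to vehicle.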

Assay [4] in a line: NCI Yeast Anticancer Drug Screen. Data for the cln2 rad14 strain (AID 165).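 Further: 0% = growth equal to vehicle treated cultures.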 To be noted: S. cerevisiae cln2 rad14 strain, stronger effect = higher value. The gist of the method: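 Each compound was tested on cln2 rad14 yeast. Inhibition of growth was calculated against vehicle-exposed controls.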
A short description of assay [5]: NCI Yeast Anticancer Drug Screen. Data for the bub3 strain (AID 167). To be noted: S. cerevisiae bub3 mutant strain, stronger effect = higher value. In outline:
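Mutant yeast screening strain plus compound; vehicle-treated cultures serve as the 0% inhibition reference.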

Assay [6] in a line: NCI Yeast Anticancer Drug Screen. Data for the mlh1 rad18 strain (AID 175). To be noted: S. cerevisiae mlh1 rad18 strain growth inhibition, stronger effect = higher value. The gist of the method:
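Vehicle-treated cultures served as the reference for growth inhibition in a yeast strain carrying DNA damage repair alterations exposed to each compound.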

Where [7] appears, read: at 5.0 µM (retest, dose inferred, filed as 0.5).
Setting [8] is: at 50.0 µM (retest, dose inferred, filed as 5.0).

As to `O=S(=O)(c1cc(Cl)ccc1Cl)N1CCc2ccccc2C1`, the growth inhibition in assay [1] (setting [7]) was 14%; in assay [1] (setting [8]), 3%; in assay [1] (at 50.0 µM), 16.1%; in assay [2] (setting [7]) it was -28%; in assay [2] (setting [8]), -13%; in assay [2] (at 50.0 µM), -25.6%. The growth inhibition in assay [3] (setting [7]) is -1%; in assay [3] (setting [8]), 12%; in assay [3] (at 50.0 µM), 25.6%; in assay [4] (setting [7]) it was -1%; in assay [4] (setting [8]), 15%; in assay [4] (at 50.0 µM) it was -11.4%. Further, the growth inhibition in assay [5] (setting [7]) was 18%; in assay [5] (setting [8]) it was 12%; in assay [5] (at 50.0 µM), 5%; in assay [6] (setting [7]), -17%; in assay [6] (setting [8]) it was -31%; in assay [6] (at 50.0 µM), -9.85%.
Turning to `COC(=O)c1ccc(C)cc1C1CN=NC12Cc1cc(C)ccc1C2=O` (stereo not given), the growth inhibition in assay [1] (setting [7]) is 10%; in assay [1] (setting [8]) it was 50%; in assay [1] (at 50.0 µM), 5.35%; in assay [2] (setting [7]), 8%; in assay [2] (setting [8]), 44%; in assay [2] (at 50.0 µM), 19.6%. The growth inhibition was 5% in assay [3] (setting [7]); 67% in assay [3] (setting [8]); 68.6% in assay [3] (at 50.0 µM); 6% in assay [4] (setting [7]); 44% in assay [4] (setting [8]); 37.2% in assay [4] (at 50.0 µM). The growth inhibition is 6% in assay [5] (setting [7]); 73% (active) in assay [5] (setting [8]); 46.1% in assay [5] (at 50.0 µM); 13% in assay [6] (setting [7]); 65% in assay [6] (setting [8]); 65% in assay [6] (at 50.0 µM).
On to `c1ccc2c(c1)cc(C1NCCc3[nH]cnc31)c1ccccc12` (stereo not given), for which the growth inhibition was 13% in assay [1] (setting [7]); 80% (active) in assay [1] (setting [8]); 47% in assay [1] (at 50.0 µM); -4% in assay [2] (setting [7]); 83% (active) in assay [2] (setting [8]); 1.5% in assay [2] (at 50.0 µM). Also, the growth inhibition in assay [3] (setting [7]) was 16%; in assay [3] (setting [8]), 82% (active); in assay [3] (at 50.0 µM) it was -15.3%; in assay [4] (setting [7]), 26%; in assay [4] (setting [8]), 71% (active); in assay [4] (at 50.0 µM) it was 30.4%. In addition, the growth inhibition in assay [5] (setting [7]) is 13%; in assay [5] (setting [8]) it was 96% (active); in assay [5] (at 50.0 µM), 11.1%; in assay [6] (setting [7]), -21%; in assay [6] (setting [8]), 97% (active); in assay [6] (at 50.0 µM) it was 61.9%.
With `Cc1ccc(C(=O)/C=C/c2ccccc2)cc1`, the growth inhibition in assay [1] (setting [7]) is 8%; in assay [1] (setting [8]), 42%; in assay [1] (at 50.0 µM) it was 52%; in assay [2] (setting [7]), -6%; in assay [2] (setting [8]), 14%; in assay [2] (at 50.0 µM), 13.7%. Besides, the growth inhibition was 1% in assay [3] (setting [7]); 38% in assay [3] (setting [8]); 36.6% in assay [3] (at 50.0 µM); 0% in assay [4] (setting [7]); -22% in assay [4] (setting [8]); -22% in assay [4] (at 50.0 µM). The growth inhibition in assay [5] (setting [7]) is 6%; in assay [5] (setting [8]), 19%; in assay [5] (at 50.0 µM), 9.3%; in assay [6] (setting [7]) it was 2%; in assay [6] (setting [8]), 24%; in assay [6] (at 50.0 µM) it was 82.1% (active).
Consider `CO/N=C/c1cc(NC(=S)c2ccoc2C)ccc1Cl`, for which the growth inhibition in assay [1] (setting [7]) was 4%; in assay [1] (setting [8]), 0%; in assay [1] (at 50.0 µM), 93.2% (active); in assay [2] (setting [7]), -16%; in assay [2] (setting [8]), -17%; in assay [2] (at 50.0 µM), 94.2% (active). For the same molecule, the growth inhibition was 20% in assay [3] (setting [7]); 6% in assay [3] (setting [8]); 93.7% (active) in assay [3] (at 50.0 µM); -26% in assay [4] (setting [7]); 10% in assay [4] (setting [8]); 92.2% (active) in assay [4] (at 50.0 µM). Besides, the growth inhibition in assay [5] (setting [7]) was 9%; in assay [5] (setting [8]), 34%; in assay [5] (at 50.0 µM) it was 92.2% (active); in assay [6] (setting [7]) it was -23%; in assay [6] (setting [8]), -14%; in assay [6] (at 50.0 µM) it was 91.2% (active).
On to `O=C(c1cccnc1)N(C1CCCCC1)C1CCCCC1`, for which the growth inhibition in assay [1] (setting [7]) was 3%; in assay [1] (setting [8]), 4%; in assay [1] (at 50.0 µM), 2.25%; in assay [2] (setting [7]), -2%; in assay [2] (setting [8]), 8%; in assay [2] (at 50.0 µM), -6.85%. Moreover, the growth inhibition is 2% in assay [3] (setting [7]); 6% in assay [3] (setting [8]); 3.4% in assay [3] (at 50.0 µM); 1% in assay [4] (setting [7]); 9% in assay [4] (setting [8]); 11.8% in assay [4] (at 50.0 µM). Also, the growth inhibition in assay [5] (setting [7]) was 1%; in assay [5] (setting [8]) it was 12%; in assay [5] (at 50.0 µM), 0.35%; in assay [6] (setting [7]), -10%; in assay [6] (setting [8]), 6%; in assay [6] (at 50.0 µM), -2.25%.
In the case of `O=C(N/N=C/c1cc(Br)ccc1O)c1ccccc1`, the growth inhibition was 59% in assay [1] (setting [7]); 61% in assay [1] (setting [8]); -23.9% in assay [1] (at 50.0 µM); 32% in assay [2] (setting [7]); 53% in assay [2] (setting [8]); -18.9% in assay [2] (at 50.0 µM). Further, the growth inhibition in assay [3] (setting [7]) was 64%; in assay [3] (setting [8]) it was 82% (active); in assay [3] (at 50.0 µM) it was 5.65%; in assay [4] (setting [7]), 21%; in assay [4] (setting [8]) it was 25%; in assay [4] (at 50.0 µM) it was -33.9%. Besides, the growth inhibition is 79% (active) in assay [5] (setting [7]); 89% (active) in assay [5] (setting [8]); -12.6% in assay [5] (at 50.0 µM); 92% (active) in assay [6] (setting [7]); 90% (active) in assay [6] (setting [8]); -6.75% in assay [6] (at 50.0 µM).
With `CC(O)CCCOC(c1ccccc1)(c1ccccc1)c1ccccc1` (stereo not given), the growth inhibition in assay [1] (setting [7]) was 19%; in assay [1] (setting [8]) it was 97% (active); in assay [1] (at 50.0 µM), 86.5% (active); in assay [2] (setting [7]) it was 9%; in assay [2] (setting [8]), 97% (active); in assay [2] (at 50.0 µM) it was 83.8% (active). Besides, the growth inhibition in assay [3] (setting [7]) was 17%; in assay [3] (setting [8]) it was 95% (active); in assay [3] (at 50.0 µM) it was 80.8% (active); in assay [4] (setting [7]) it was 15%; in assay [4] (setting [8]) it was 94% (active); in assay [4] (at 50.0 µM) it was 82.7% (active). Moreover, the growth inhibition in assay [5] (setting [7]) is 28%; in assay [5] (setting [8]), 93% (active); in assay [5] (at 50.0 µM), 80.5% (active); in assay [6] (setting [7]), 19%; in assay [6] (setting [8]) it was 96% (active); in assay [6] (at 50.0 µM), 84.4% (active).
For `CC1(C)C/C(=N/NC(N)=S)C(=NO)/C(=N\NC(N)=S)C1`, the growth inhibition in assay [1] (setting [7]) is 6%; in assay [1] (setting [8]), 60%; in assay [1] (at 50.0 µM), 75% (active); in assay [2] (setting [7]), 2%; in assay [2] (setting [8]), 40%; in assay [2] (at 50.0 µM) it was 62%. The growth inhibition is 9% in assay [3] (setting [7]); 61% in assay [3] (setting [8]); 77.4% (active) in assay [3] (at 50.0 µM); -13% in assay [4] (setting [7]); 27% in assay [4] (setting [8]); 23.4% in assay [4] (at 50.0 µM). For the same molecule, the growth inhibition in assay [5] (setting [7]) was 0%; in assay [5] (setting [8]) it was 34%; in assay [5] (at 50.0 µM), 76.8% (active); in assay [6] (setting [7]), 2%; in assay [6] (setting [8]), 59%; in assay [6] (at 50.0 µM) it was 74.5% (active).
Consider `CCC(c1ccc(O)cc1)C(O)(CC)c1ccc(O)cc1` (stereo not given), for which the growth inhibition in assay [1] (setting [7]) is -6%; in assay [1] (setting [8]) it was -9%; in assay [1] (at 50.0 µM), 46.4%; in assay [2] (setting [7]), -10%; in assay [2] (setting [8]), -4%; in assay [2] (at 50.0 µM), 28.9%. The growth inhibition in assay [3] (setting [7]) is -3%; in assay [3] (setting [8]) it was 35%; in assay [3] (at 50.0 µM), 65.1%; in assay [4] (setting [7]), -24%; in assay [4] (setting [8]), -1%; in assay [4] (at 50.0 µM) it was 26.1%. Besides, the growth inhibition was -11% in assay [5] (setting [7]); -11% in assay [5] (setting [8]); 58.6% in assay [5] (at 50.0 µM); -26% in assay [6] (setting [7]); -8% in assay [6] (setting [8]); 14.3% in assay [6] (at 50.0 µM).
